Most compounds without a hit are left out; they make up all but 12% or so of the library.
L major viab: Leishmania major promastigote growth inhibition, primary screen. Leishmania major promastigotes, resazurin fluorescence viability. inhibition, % at 10 µM. 200,000 compounds, 9% hits. AID 1063, 2008; in the data active means inhibition above about 50%;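 further: promastigotes grown with compound for 44 hours at 28 °C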
Insulin prom up: insulin promoter activators in MIN6 cells, imaging, high-content screening, mouse beta cells | MIN6 insulin promoter-GFP reporter; active compounds read high | z-score at 5 µM | 190,000 compounds, 0.3% hits;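 active means z-score above 3 at 5 µM with at least 500 cells counted in the well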
WT yeast gro inh: growth inhibition of WT strain, primary screen, mitochondrial fusion inhibitor project, WT and mutant strains, chemical genetic; 190,000 compounds, 2.1% hits; inhibition, % at 10 µM; mitochondrial fusion phenotypic screen; in the data active means inhibition above about 58%; tested in S. cerevisiae
Cl transport mod: KCC2 cotransporter modulators, thallium flux, primary screen, cell-based, HEK293 KCC2, FluoZin-2 fluorescence, MLSMR. Solute carrier family 12 member 5 (Homo sapiens), Q9H2X9. KCC2 cells, thallium flux FluoZin-2 fluorescence. B-score of Tl+ flux slope (higher = more flux/activation; lower = inhibition) at 10 µM. 190,000 compounds, 2.2% hits. AID 1456, 2008;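 active means thallium flux slope and its plate-corrected score both differing from the plate sample mean at a set confidence after two filtering rounds, in either direction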;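 further: slope of fluorescence scaled to starting intensity during 10 to 20 s after thallium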
ROMK mod: ROMK potassium channel modulators, primary screen, cell-based, thallium flux, MLSMR library | Tet-inducible ROMK, thallium flux fluorescence; actives lie on both sides | B-score at 10 µM | 130,000 compounds, 2% hits;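 active means signal ratio slope over the read window, or its plate-corrected B-score, at least 3 SD from the plate mean, either direction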;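 further: B-score of the F/F0 ratio slope over 7 to 12 s after thallium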
Target sequence (P48048 whole entry, looked up): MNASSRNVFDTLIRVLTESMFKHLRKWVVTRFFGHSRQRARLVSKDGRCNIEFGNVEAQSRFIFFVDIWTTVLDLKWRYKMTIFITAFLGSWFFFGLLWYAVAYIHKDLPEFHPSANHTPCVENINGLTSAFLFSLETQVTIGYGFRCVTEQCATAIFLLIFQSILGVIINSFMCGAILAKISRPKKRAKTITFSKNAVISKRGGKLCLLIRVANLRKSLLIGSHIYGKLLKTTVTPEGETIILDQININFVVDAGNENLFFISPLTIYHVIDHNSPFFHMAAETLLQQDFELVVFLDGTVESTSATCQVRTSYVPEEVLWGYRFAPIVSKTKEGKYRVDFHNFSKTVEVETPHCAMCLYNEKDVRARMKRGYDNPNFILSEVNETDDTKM
Insulin prom inh: inhibitors of insulin promoter-driven GFP, primary screen, imaging, TRM-6 cells (human fetal islet line), eGFP reporter, cell count. 130,000 compounds, 0.9% hits. reporter expression induced with tamoxifen. inhibition, % at 2 µM;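 active means inhibition above the mean plus 3 SD, with well images judged a real hit on visual review, cut at about 60% in these data, passing the limit was not always enough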
Hits are given with their value; 0 = inactive; ? = inconclusive; - = not tested or not shown.

SMILES	L major viab	Insulin prom up	WT yeast gro inh	Cl transport mod	ROMK mod	Insulin prom inh
O=C(CSc1nc2ccccc2c(=O)n1-c1ccc(F)cc1F)Nc1ccc(N2CCOCC2)cc1	0	0	0	0	0	0
CCCCn1nnnc1SCC(=O)c1cc(Cl)ccc1OC	0	0	0	0	-	0
C/C(=N\Nc1nc2ccccc2[nH]1)c1ccc(C)o1	65	0	0	0	-	-
CCN1CCCc2cc(CN(CCN3CCOCC3)C(=S)Nc3ccc(OC)c(Cl)c3)ccc21	0	0	0	0	0	0
Cc1cccc(OCC(=O)Nc2ccc3c(c2)nc(CCN2CCN(C)CC2)n3C)c1	0	0	0	-	0	0
O=C(Nc1ccc(Cl)cc1)N1CCN(c2ccc3nnc(-c4ccc(F)cc4)n3n2)CC1	0	0	80	0	-	-
CCOC(=O)Cn1c(=O)oc2cc(S(=O)(=O)N3CCCc4ccccc43)ccc21	81.2	0	0	0	-	-
C[N+]1(CC(=O)Nc2ccc(F)cc2)CCN(C(=O)c2ccco2)CC1	0	0	67	0	-	0
Cc1cc2oc(=O)cc(CN3CCN(Cc4ccc5c(c4)OCO5)CC3)c2cc1C	94	0	0	0	-	0
CCN(CC)c1ccc(NC(=O)COc2ccccc2C)cc1S(=O)(=O)Nc1ccccc1OC	0	0	0	0	-	0
CCn1cc(CN(C)C(=O)/C=C/c2ccc([N+](=O)[O-])cc2)c(C)n1	0	0	0	0	-	-
CCOc1ccnc(OCC)c1Br	0	0	0	0	0	79
CCOC(=O)c1c(NC(=O)COc2cccc3c2CCN(CC)C3=O)sc2c1CCC2	59	0	0	0	-	0
FC(F)(F)c1cccc(N2CCN(CC3CC=CCC3)CC2)c1 (stereo not given)	93	0	0	0	0	0
COc1ccc(O)c(-c2[nH]ncc2C(=O)c2ccccc2)c1	0	0	0	-	0	0
CCN1CCN(C(=S)c2ccc(-c3ccccc3)cc2)CC1	80.0	0	0	0	0	-
COc1cc2c(cc1OC)C(C)N(C(=S)Nc1ccccc1)CC2 (stereo not given)	0	0	0	0	-	-
CC1=C/C(=N\OS(=O)(=O)c2ccccc2)C(C(C)C)=CC1=O	100	?	0	0	0	0
CN1CCN(c2ncnc3c2[nH]c2ccc(F)cc23)CC1	0	0	0	0	0	0
COc1ccc(C(=O)NC2CCCCCC2)cc1S(=O)(=O)N1CCCc2ccccc21	94	0	0	0	-	0
Cc1ccc(Cc2cnc(NC(=O)/C(C#N)=C/c3ccc(-c4ccccc4[N+](=O)[O-])o3)s2)cc1	0	0	0	0	-	0
CN(CC(=O)Nc1ccc(Cl)cc1)CC(=O)Nc1ccc(F)c(F)c1F	0	0	0	0	-	-
Cc1oc(-c2cc(Cl)cc(Cl)c2)cc1C(=O)NCCc1ccccc1	0	0	0	0	0	0
O=C(CC1SC(=Nc2ccc(OC(F)F)cc2)N(CCN2CCOCC2)C1=O)Nc1ccccc1 (stereo not given)	-	0	-	-	-	-
Cc1ccc2nc(N/N=C/c3ccccc3C#N)nc(-c3ccccc3)c2c1	62	0	0	-	-	-
SMILES	L major viab	Insulin prom up	WT yeast gro inh	Cl transport mod	ROMK mod	Insulin prom inh
COc1ccc(OC)c(C(c2nnnn2C2CCCC2)N2CCN(c3ccccc3F)CC2)c1 (stereo not given)	99.3	0	0	-	0	0
CCCOC(=O)CSc1nc(N)c(C#N)c(-c2ccco2)c1C#N	0	-	0	0	-	0
O=C(NC(Cc1ccccc1)C(=O)O)c1ccc(S(=O)(=O)N2CCCCC2)cc1 (stereo not given)	55.4	0	0	0	0	0
O=C(O)Cc1cn(Cc2cccc(Cl)c2)c2ccccc12	0	0	0	0	0	0
CCN1CCN(c2cc(C)c3cc(NC(=O)c4ccncc4)ccc3n2)CC1	65	0	0	0	-	-
COc1ccccc1NS(=O)(=O)c1cccc(C(=O)N/N=C/c2c(C)nn(-c3ccccc3)c2N2CCCC2)c1	96	0	0	0	0	0
CC(=O)N1c2ccc3ccccc3c2C2C=CCC2C1c1ccc(Br)cc1 (stereo not given)	97	0	0	0	0	0
CCOC(=O)c1c(C)[nH]c(C(=O)C(C)OC(=O)c2cccc(OCc3c(C)noc3C)c2)c1C (stereo not given)	0	0	0	-	0	-
Cc1nn(-c2ccc(Cl)cc2)c(Cl)c1/C=C(\C#N)C(N)=O	0	0	0	0	0	-

Screening results (PubChem)
